FEN1 inhibitor: qHTS Assay for the Inhibitors of Human Flap endonuclease 1 (FEN1); AID 588795, 2011; 390,000 compounds, 0.35% hits; Potency, µM (top dose mostly 114 µM), inactives show at the top dose activity change, negative = inhibition, actives largely listed as inhibitors; P39748; Recombinant FEN1 flap cleavage, fluorescence, 15 min; also: nearly all actives have a fitted effect of over 65% in size
Target sequence (P39748 whole entry, looked up): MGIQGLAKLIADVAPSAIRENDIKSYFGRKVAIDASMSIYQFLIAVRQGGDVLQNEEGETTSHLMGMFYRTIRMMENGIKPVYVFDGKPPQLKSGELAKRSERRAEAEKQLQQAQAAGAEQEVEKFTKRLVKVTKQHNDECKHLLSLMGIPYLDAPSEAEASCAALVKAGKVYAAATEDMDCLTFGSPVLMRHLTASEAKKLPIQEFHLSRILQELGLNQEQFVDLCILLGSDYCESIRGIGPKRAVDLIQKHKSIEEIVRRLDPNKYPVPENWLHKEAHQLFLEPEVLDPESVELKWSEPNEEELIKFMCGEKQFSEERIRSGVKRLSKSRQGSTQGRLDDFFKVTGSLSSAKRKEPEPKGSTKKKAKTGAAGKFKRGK
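Read-out was taken twice, immediately and after 15 min, following addition of 50 nM substrate to 10 nM FEN1 that had sat with test compound for 15 min at room temperature. Curves came from a four-parameter Hill model.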
TDP1 block: qHTS Assay for Inhibitors of Tyrosyl-DNA Phosphodiesterase (TDP1) | AID 485290, 2010 | recombinant TDP1, AlphaScreen DNA substrate cleavage | 350,000 compounds, 0.28% hits | Potency, µM (highest dose often 130 µM), inactives show at the highest dose activity change, negative = inhibition, hits mostly inhibitors | Tyrosyl-DNA phosphodiesterase 1 (Homo sapiens), Q9NUW8; also: nearly all actives have a fitted effect of over 40% in size
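Here, a 5' biotin and 3' phosphotyrosine-FITC DNA oligonucleotide reports Tdp1 activity: intact substrate bridges AlphaScreen beads, while cleavage leaves a 3' phosphate and drops signal. All incubations at room temperature.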
RECQ1 inh-1: qHTS Assay for Inhibitors of RecQ-Like Dna Helicase 1 (RECQ1). ATP-dependent DNA helicase Q1 (Homo sapiens), P46063. RECQ1 DNA unwinding, red fluorescence kinetic read. Potency, µM (highest dose often 57.3 µM), for inactives: at the top dose activity, negative = inhibition, most hits filed as inhibitors. 240,000 compounds, 0.54% hits;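 also: plate controls were vehicle for no effect and no enzyme for full effect; nearly all actives have a fitted effect of over 30% in size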
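50 nM RECQ1T1 preincubated 15 min with compound in Tris pH 8.0 buffer with MgCl2, DTT, Tween-20 and 2.5 ug/ml poly(dI-dC); started with 200 nM TAMRA/BHQ-2 forked duplex and 2 mM ATP. Unwinding read as fluorescence (525/598 nm), two reads 2 h apart.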
APE1 inh-1: qHTS Assay for Inhibitors of the Human Apurinic/apyrimidinic Endonuclease 1 (APE1). DNA repair nuclease/redox regulator APEX1 (Homo sapiens), P27695. recombinant APE1, TAMRA/BHQ-2 abasic DNA cleavage fluorescence. Potency, µM (titrated, usually from 65.8 µM), for the others: at the highest dose activity change, negative = inhibition, hits mostly inhibitors. 350,000 compounds, 0.35% hits. AID 2517, 2012;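 also: plate controls were vehicle for no effect and reference inhibitor for full effect; nearly all actives have a fitted effect of over 55% in size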
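APE1 at 0.75 nM final was preincubated with compound 15 min at room temperature, then 50 nM double-stranded THF abasic-site substrate (5'-TAMRA/3'-BHQ-2) was added. Fluorescence (ex 525/em 598 nm) was read kinetically; third-minus-first read gave activity.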
BLM inh-1: qHTS Assay for Inhibitors of Bloom's syndrome helicase (BLM) | RecQ-like DNA helicase BLM (Homo sapiens), P54132 | recombinant BLM DNA unwinding, fluorescence dequenching | Potency, µM (top dose mostly 56.1 µM), for inactives: at the highest dose activity change, negative = inhibition, hits mostly inhibitors | 350,000 compounds, 0.2% hits | AID 2528, 2010;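 also: plate controls were vehicle for no effect and no enzyme for full effect; nearly all actives have a fitted effect of over 35% in size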
DNA dye displace: Counterscreen for APE1 Inhibitors: Fluorescent Dye Displacement Assay; shares compounds with APE1 inh-1; DNA fluorescent dye displacement counterscreen, fluorescence; Potency, µM (doses to about 28.5 µM), without a hit: at the highest dose activity change, negative = inhibition, hits mostly inhibitors; 480 compounds, 7% hits; AID 2564, 2010;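 also: loss of thiazole orange fluorescence as the dye is displaced from duplex DNA; 0% = ThO with dsDNA and no compound and -100% = ThO without dsDNA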
Endo IV inh: Counterscreen for APE1 Inhibitors: qHTS Assay for Inhibitors of Endonuclease IV; shares compounds with APE1 inh-1; E. coli Endo IV, fluorogenic AP-site DNA cleavage; Potency, µM (top dose mostly 27.1 µM), without a hit: at the highest dose activity change, negative = inhibition, most hits filed as inhibitors; 560 compounds, 4% hits;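 also: plate controls were uninhibited enzyme wells for no effect and no enzyme buffer wells for full effect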
APE1 inh-2: Confirmation qHTS Assay for Inhibitors of the Human Apurinic/apyrimidinic Endonuclease 1 (APE1) | shares compounds with APE1 inh-1 | purified APE1, fluorogenic abasic-site DNA cleavage | Potency, µM (top dose mostly 57.1 µM), for inactives: top-dose activity change, negative = inhibition, usual class: inhibitors | 750 compounds, 44% hits | AID 2572, 2010; also: nearly all actives have a fitted effect of over 30% in size
APE1 FP: qHTS FP-Based Assay for Inhibitors of the Human Apurinic/apyrimidinic Endonuclease 1 (APE1); Potency, µM (top dose mostly 28.5 µM), for inactives: at the highest dose activity, negative = inhibition, most hits filed as inhibitors; APE1 binding to TAMRA-labelled double-stranded DNA, fluorescence polarization displacement; 480 compounds, 7% hits; shares compounds with APE1 inh-1
BLM inh-2: qHTS Confirmation Assay for Inhibitors of Bloom's syndrome helicase (BLM); 220 compounds, 40% hits; shares compounds with BLM inh-1; Potency, µM, without a hit: max response, negative = inhibition, actives largely listed as inhibitors; AID 2585, 2010; BLM DNA unwinding, fluorescence quenching, biochemical;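 also: strand separation dequenches TAMRA so unwinding raises red fluorescence; series mostly up to about 69 µM; nearly all actives have a fitted effect of over 45% in size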
RECQ1 inh conf: Confirmation qHTS Assay for Inhibitors of RecQ-Like Dna Helicase 1 (RECQ1). shares compounds with RECQ1 inh-1. RECQ1 helicase DNA unwinding, fluorescence. Potency, µM (top dose mostly 229 µM), for inactives: at the top dose activity change, negative = inhibition, actives largely listed as inhibitors. 610 compounds, 28% hits. AID 2708, 2010; also: nearly all actives have a fitted effect of over 45% in size
ADP FP counter: Counterscreen for RECQ1 Inhibitors: ADP Fluorescence Polarization Displacement Assay; shares compounds with RECQ1 inh-1; ADP fluorescence polarization displacement counterscreen; Potency, µM (highest dose often 228 µM), without a hit: at the highest dose activity change, negative = inhibition, usual class: inhibitors; 530 compounds, 27% hits; also: nearly all actives have a fitted effect of over 45% in size
RECQ1 inh-2: Confirmation qHTS Assay for Inhibitors of RecQ-Like Dna Helicase 1 (RECQ1) - Round 2 Cherry Picks; Potency, µM (doses to about 119 µM), for the others: at the highest dose activity, negative = inhibition, actives largely listed as inhibitors; recombinant RECQ1 DNA unwinding, red fluorescence; shares compounds with RECQ1 inh-1; 1,100 compounds, 15% hits; also: nearly all actives have a fitted effect of over 50% in size
Active calls of the source: *; ? = inconclusive; . = no result shown; ! = repeats disagree; [ ] = remark or other dose. The list is not random: actives were taken first. Their share in the collection is about 0.92%. Calls follow the shape of the dose curve; as a rule, active = well fitted curve in the direction sought with a large enough effect; inconclusive = small, poorly fitted or top-dose-only effect, or another doubt; inactive = no such curve, though single readings can be large; an effect the other way counts as inactive or inconclusive. Unless noted, % is scaled to controls: 0 for no effect and ±100 for the full control effect; potency is read from the fitted curve at half-maximal effect.

SMILES	FEN1 inhibitor	TDP1 block	RECQ1 inh-1	APE1 inh-1	BLM inh-1	Endo IV inh	APE1 inh-2	RECQ1 inh conf	ADP FP counter	RECQ1 inh-2	others
Nc1c(C(=O)NCCN2CCOCC2)c2nc3ccccc3nc2n1Cc1ccccc1	-11%	1%	-11%	-11%	-8%	.	.	.	.	.
CC(=O)Nc1ccc(N=Cc2c(O)n(Cc3ccco3)c(=O)[nH]c2=O)cc1	-33%	18µM*	?	?	?	.	-26%	.	.	?
CCc1nnc(NC(=O)CSc2ccc(-c3ccco3)nn2)s1	2%	22µM*	?	?	14µM*	.	?	.	.	-14%	BLM inh-2=?
CN(C)[C@@H]1C(=O)C(C(N)=O)=C(O)[C@]2(O)C(=O)C3=C(O)c4c(O)cccc4[C@@](C)(O)[C@H]3[C@H](O)[C@@H]12	.	.	13µM*	?	-11%[21.4 µM]	.	.	63%[69.1 µM]	45µM*	.
c1ccc(OP(Oc2ccccc2)Oc2ccccc2)cc1	.	8%	-3%	2%	.	.	.	.	.	.
CC[C@@]1(O)CC(O)c2c(cc3c(c2O)C(=O)c2c(O)ccc(O)c2C3=O)C1C(=O)OC (stereo not given in full)	.	8%[56.1 µM]	4µM*	?	?	.	.	50µM*	0.89µM*	.
CCCCn1c(N)c(C(=O)NCCN2CCOCC2)c2nc3ccccc3nc21	-10%	2%	-21%	-9%	0%	.	.	.	.	.
